About 650 (54%) of roughly 1,200 compounds were called active. Inconclusive results (about 5%) are left out.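 The calls were made as follows: active = signal-lowering curve whose fitted half-maximal concentration is at or below ten times the top valid dose tested; inconclusive = flat curve with 30 to 70% inhibition, or poor fit; inactive = signal increase, flat within 30%, or potency beyond limit.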 So high a share suggests a set chosen from earlier hits. Not all results are given here. Entries with a potency or affinity are not part of this list.
Experiment: EBV LMP1 TES2 canonical NF-kB signalling blockers – cell-based, HEK293, luciferase, cherry-pick, dose response (AID 588343);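 also: 0% = median of neutral control wells and -100% = MG132 positive control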
Details: HEK293 LMP1 TES2 NF-kB luciferase reporter, 16 h; series mostly up to 35 µM; activity change, negative = inhibition: at the top concentration

Activity change, negative = inhibition, inactive:
C=CCN1CCc2cc(O)c(O)cc2C(c2ccccc2)C1 (stereo not drawn) -0.248%, Cc1ccc(C)c(S(=O)(=O)N2CCN(C(=O)c3ccc(C)s3)CC2)c1 -14.8%, COc1ccccc1-c1ccccc1C1=CC(=O)CC(C)(C)C1=O 20.8%, CCOC(=O)N1CCN(C(=O)C2CCC(=O)N(Cc3ccccc3OC)C2)CC1 (stereo not drawn) 7.61%, COc1ccc(C(=O)NCCN2CCOCC2)cc1[N+](=O)[O-] 6.07%, CNC(=O)c1[nH]cnc1C(=O)N[C@@H](CCCCNC(=O)OC(C)(C)C)C(=O)OC(C)(C)C 34%, Cc1cccc(C)c1Nc1nc2ccccc2o1 2.89%, OCc1cc(C(O)CNCCCCCCOCCCCc2ccccc2)ccc1O (stereo not drawn) 6.71%, COc1ccccc1NC(=O)c1c(Nc2ccccc2C)sc(C(=O)Nc2cccc(Cl)c2)c1N 3.23%, O=C(OCc1nc2ccccc2s1)[C@@H]1CCCN1S(=O)(=O)c1ccccc1F 8.66%, C[C@@H](OC(=O)c1[nH]cnc1C(=O)N1CCc2ccccc2C1)c1ccccc1 5.49%, O=C(Nc1ccc(Cl)cc1)c1ccco1 2.2%, CSCCC(NC(=O)c1ccco1)C(=O)OCC(=O)Nc1ncc(Cl)c(C)c1Cl (stereo not drawn) 5.14%, C[C@H]1C[C@H]2[C@@H]3CCC4=CC(=O)C=C[C@]4(C)[C@@]3(F)[C@@H](O)C[C@]2(C)[C@@]1(O)C(=O)CO -27.3%, CCn1c(CCNC(=O)c2ccc(OC)cc2)nnc1SCc1ccc(Cl)cc1Cl -10.7%, CCC(Oc1ccccc1)C(=O)NC1CCSC1=O (stereo not drawn) 0.894%, CC1=C(C)C(OCCCl)N(c2cc(O)c(Cl)cc2F)C1=O (stereo not drawn) -1.48%, O=C(C[n+]1ccccc1)N/N=C/c1ccc(O)cc1 12.7%, CC(C)Cc1ccc([C@H](C)C(=O)O)cc1 10.3%, Cc1ccc(CNC(=O)C2CCN(S(=O)(=O)c3c(C)noc3/C=C/c3ccco3)CC2)cc1 23.8%, C[C@@H]1CN([C@@H](C)CO)C(=O)c2cc(NC(=O)Nc3ccccc3)ccc2O[C@H]1CN(C)C(=O)Nc1cccc2ccccc12 -8.5%, O=C(NN1C(=O)C2C3C=CC(C4CC34)C2C1=O)c1cccc(Cl)c1 (stereo not drawn) 2.66%, Nc1ccc(CCNc2ncnc3c2ncn3[C@@H]2O[C@H](CO)[C@@H](O)[C@H]2O)cc1 -19.4%, NC(=O)c1ncn([C@@H]2O[C@H](CO)[C@@H](O)[C@H]2O)n1 44.1%, Nc1ccn(C2CCCO2)c(=O)n1 (stereo not drawn) -9.64%, CCOc1ccccc1/C=C/c1onc(C)c1S(=O)(=O)N1CCC(C(=O)N(CC)CC)CC1 -2.53%, COc1nc(Nc2nc3ccccc3c(=O)[nH]2)nc2ccc(C)cc12 63.8%, CCCC(=O)NCCCc1nc2ccccc2n1C -6.19%, COc1c(S(=O)(=O)N2CCN(c3ccc(F)cc3)CC2)ccc(Cl)c1Cl 0.418%, O=C(CCCOc1ccccc1)N1CCN(c2ccccc2)CC1 -13.6%, Cc1ccc(NC(=S)Nc2cccc(S(=O)(=O)Nc3c(C)n(C)n(-c4ccccc4)c3=O)c2)cc1 -6.17%, Cc1cccc(NC(=O)Nc2c(C)n(C)n(-c3ccccc3)c2=O)c1C 2.9%, C/C(=N\NS(=O)(=O)c1ccc([N+](=O)[O-])cc1)c1cccs1 28.1%, O=C(CCNc1cccc(F)c1)c1cc2ccccc2o1 -15.8%, Cc1ccccc1CC(=O)NCc1cccnc1 2.8%, COc1ccc(-c2ccc3c(c2)S(=O)(=O)c2cccc(C(=O)NCc4cc(C)oc4C(F)(F)F)c2C3=O)cc1OC 64.1%, Cc1ccc(N2CCCCn3c2nc2c3c(=O)n(CC(=O)O)c(=O)n2C)cc1 1.98%, Cc1ccnc(N/C=C(/NC(=O)c2ccccc2)C(=O)N/N=C\c2ccc(F)cc2)n1 -17.7%, COc1ccc(-c2cc(C(F)(F)F)n3nc(C(=O)N4CCOCC4)nc3n2)cc1 -11.3%, O=C(Nc1nnc(N2CCCCCC2)s1)c1cc(-c2ccc(Br)cc2)on1 -2.98%, COCCCNC(=O)CN1C(=O)COc2ccc(S(=O)(=O)N3CCOCC3)cc21 7.21%, CCCSc1nc2cc(S(=O)(=O)N3CCOCC3)ccc2n1CC 13.1%, CN(C)CCN(Cc1ccc(Cl)cc1)c1ccccn1 17.7%, COc1ccc(CC(C)NCC(O)c2ccc(O)c(NC=O)c2)cc1 (stereo not drawn) 22.3%, CCOC(=O)C1=C(C)NC(C)=C(C(=O)OCC)C1c1cn(-c2ccccc2)nc1-c1ccco1 26.1%, O=C(CSc1nnc(-c2cccc(S(=O)(=O)N3CCOCC3)c2)n1C1CCCCCC1)NCc1ccccc1 14.6%, O=C(Nc1cc(S(=O)(=O)N2CCOCC2)ccc1Cl)c1ccncc1 -7.69%, N=c1c(-c2nc3ccccc3[nH]2)cc(C(=O)c2cccs2)nn1-c1ccccc1 42.9%, CCCC(=O)NCCCc1nc2ccccc2[nH]1 -10.5%, Cc1cc(NC(=O)c2ccc(C)s2)n(-c2nc3ccccc3[nH]2)n1 1.12%, O=c1cc(Cl)nc2ccccn12 -6.86%, COc1ccc2[nH]c3c(=O)n(CCCCC(=O)N4CCC(C(N)=O)CC4)c(=S)[nH]c3c2c1 4.91%, O=C(Cc1ccc(Cl)cc1)NCC(=O)N1CCCCC1 -5.16%, Cc1ccccc1N(C(=O)c1snc(C(N)=O)c1N)C(C(=O)NC1CCCCC1)c1ccc(O)cc1 (stereo not drawn) 47.4%, S=C1SCN(Cc2ccccc2)CN1Cc1ccco1 -12.8%, CCOc1cc(/C=C2/C(=N)N3N=C(CC)SC3=NC2=O)ccc1OC(=O)c1ccco1 -2.03%, CC(=O)Oc1ccc(C(=O)Nc2cccnc2)cc1 11%, COc1ccc(CCC(=O)Nc2ccc(C)c([N+](=O)[O-])c2)cc1 3.84%, O=C(COc1ccc2ccccc2c1)NCCNC(=O)COc1ccc2ccccc2c1 33.9%, CNC(=O)C1=NCCCc2cc(OC)c(OC)cc21 -2.99%, O=C(NC1CCCCC1)N1CCN(c2ccc([N+](=O)[O-])cc2)CC1 -12.7%, COc1ccc(-n2nc(C(=O)c3cccs3)cc(-c3nc4ccccc4[nH]3)c2=N)cc1 3.98%, CNC(=S)N1N=C(c2cccs2)CC1c1ccc(F)cc1 (stereo not drawn) 22.4%, O=C(CN1C(=O)C2C3C=CC(C3)C2C1=O)NCCC1=CCCCC1 (stereo not drawn) 21.8%, O=C(CN(Cc1cccs1)C(=O)CNS(=O)(=O)c1ccccc1)NCc1ccco1 5.03%, O=C(COC(=O)c1ccc(S(=O)(=O)NCc2ccco2)cc1)Nc1ccc(Cl)cn1 -7.56%, Cc1ccnc(NC(=O)c2cccc(NC(=O)c3ccc(Cl)c(Cl)c3)c2)c1 15.1%, CC(=O)Nc1ccc(OCC(O)CNC(C)C)cc1 (stereo not drawn) 9.4%, CCOc1ccc(NC(=O)Cn2cc(C(=O)CC)c3ccccc32)cc1 7.48%, Cc1cc(OCC(=O)Nc2cnn(CCCC(=O)O)c2)ccc1Cl -10.7%, COC(=O)c1cccc(COC(=O)c2ccccc2NC(=O)c2ccco2)c1 -0.414%, COc1ccc(NC(=O)Cn2nnc(C(=O)NCc3ccccc3)c2N)c(OC)c1 8.34%, COc1cccc(-c2nc(NCc3ccccc3)c3ccccc3n2)c1O 21.1% [at 11 µM], COc1ccc(C(CNC(=O)Nc2ccccc2)N2CCN(C)CC2)cc1 (stereo not drawn) -9.47%, COc1ccc(NC(=O)C[C@H]2C(=O)N(CCc3ccccc3)C[C@@H]2c2ccc(OC)cc2)cc1 18.3%, O=C(Nc1ccc2c(c1)C(=O)OC2)c1ccc(C(F)(F)F)cc1 -6.81%, Cn1cccc1CC(=O)NNC(=S)Nc1ccccc1Cl 3.06%, COc1ccc(NC(=O)NCCN2CCc3ccccc3C2)cc1 -2.14%, C=CCN(c1ccc(C(=O)Nc2ccc3c(c2)n(C)c(=O)n3C)cc1)S(C)(=O)=O 22%, CCNc1nc(CN2CCOCC2)nc2sc3c(c12)CCC3 14.5%, COc1cccc(C2Nc3ccc4ccccc4c3C3=C2C(=O)CC(C)(C)C3)c1OCC(=O)O (stereo not drawn) 24.8%, O=C(CN1C(=O)CCOc2ccccc21)Nc1ccc(Cl)c(S(=O)(=O)N2CCOCC2)c1 -6.94%, COc1ccc(C(c2sc3nc(C)nn3c2O)N2CCC(C(N)=O)CC2)cc1OC (stereo not drawn) -11.1%, CC1=C(CC(=O)O)c2cc(F)ccc2C1=Cc1ccc(S(C)(=O)=O)cc1 1.68%, COc1ccc(NC(=O)N(CCN2CCCC2)Cc2cc3cc(OC)c(OC)cc3[nH]c2=O)cc1 -2.6%, O=C(Nc1ncc(Br)s1)C(Cc1ccccc1)n1cccc1 (stereo not drawn) 1.83%, CCOC(=O)c1cc(-c2ccccc2)n(CC(=O)Nc2cccc(OC)c2)c1C -5.78%, CC(=NNC(=S)N1CCCCCC1)c1cccc2cccnc12 53%, Cc1ccc2oc(C(=O)Nc3ccc(S(=O)(=O)Nc4onc(C)c4C)cc3)c(C)c2c1 4.12%, COc1ccc(OC)c(S(=O)(=O)NC(C)CCc2ccccc2)c1 (stereo not drawn) -3.32%, O=C(NCC1CCOCC1)c1ccc(OC2CCN(Cc3ccccn3)CC2)cc1 -4.71%, COCCCNCC1C(Oc2ccc(Cl)cc2)C(=O)N1c1ccccc1C (stereo not drawn) -5.79%, Cc1sc2ncn(CC(=O)N3CCC(C(N)=O)CC3)c(=O)c2c1S(=O)(=O)N1CCOCC1 -2.58%, CN(C)S(=O)(=O)c1ccc(Cl)c(C(=O)NCCNC(=O)c2cc(S(=O)(=O)N(C)C)ccc2Cl)c1 10.7%, Cc1ccc(CCNC(=O)CCc2nc3ccccc3[nH]2)cc1 17.2%, CCN(Cc1ccncc1)C(=O)CCc1ccccc1 5.62%, COc1cc(N)c(Cl)cc1C(=O)NC1CCN(Cc2ccccc2)CC1 47.7%, NC(=O)CC(NC(=O)c1ccccc1)c1ccc(NC2CCN(Cc3ccccc3)CC2)c([N+](=O)[O-])c1 (stereo not drawn) -11.4%, O=C(N/N=C(/CC(=O)c1cccs1)C(F)(F)F)c1ccc(O)cc1 2.98%, CN1CCN(CCOc2ccc(Cc3ccccc3)cc2)CC1 2.14%, Cn1c(=O)[nH]c(=O)c2c1nc(CN1CCOCC1)n2CCCc1ccccc1 16.2%, CCn1c2ccccc2c2cc(NC(=O)c3ccccc3-c3ccccc3C(=O)O)ccc21 10.4%, CS(=O)(=O)N(CC(=O)Nc1ccc(F)cc1F)C1CCCCC1 6.2%
